A selection: hits, their analogues and other compounds. The true share with any hit is near 2.4%.
ATXN2 expr inh: reduces ATXN2 reporter expression in HEK-293 cells; HEK-293 ATXN2-luciferase reporter, luminescence, 24 h; AID 1745845; Potency, µM (doses to about 57 µM), without a hit: top-dose activity change, negative = inhibition, usual class: inhibitors; actives 0.72% (n = 360,000); further: on the % scale 0 is the no-effect control and ±100 the full control effect; nearly all actives have a fitted effect of over 55% in size
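ATXN2-luciferase reporter cells (luciferase flanked by upstream and downstream ATXN2 gene portions) were treated 24 h at 37 °C with compounds at up to 57 uM. SteadyGlo luminescence gave expression; GF-AFC fluorescence gave viability.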
S2 tox: viability counter-screen for ATXN expression inhibitors; S2 cells (HEK-293 line with an ATXN2-luciferase reporter) viability, CellTiter-Fluor protease fluorescence, 24 h; Potency, µM (top dose mostly 56.7 µM), actives largely listed as cytotoxic; actives 0.49% (n = 400,000); further: nearly all actives have a fitted effect of over 40% in size
Apoferritin bind: binds horse apoferritin like a general anesthetic. Potency, µM (doses to about 77.5 µM), for inactives: at the highest dose activity change, negative = displacement, most hits filed as inhibitors. apoferritin/1-aminoanthracene competitive binding, fluorescence. actives 0.074% (n = 350,000). P02791; further: on the % scale 0 is the no-effect control and ±100 the full control effect; nearly all actives have a fitted effect of over 20% in size
Target sequence (P02791 2-175 limits assumed): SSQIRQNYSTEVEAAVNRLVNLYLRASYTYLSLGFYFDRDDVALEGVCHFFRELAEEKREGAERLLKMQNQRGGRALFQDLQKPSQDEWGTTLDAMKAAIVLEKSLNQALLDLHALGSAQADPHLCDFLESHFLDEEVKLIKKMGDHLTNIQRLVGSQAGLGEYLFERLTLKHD
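In PBS, apoferritin at 10 uM is loaded with 1-AMA from a 50% saturated solution. After 10 min of compound exposure at ambient temperature, reduced 535 nm fluorescence indicates probe displacement.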
HepG2 viability: counter-screen for TGF-b inhibitors: cytotoxicity in HepG2 cells | HepG2 CAGA-GFP viability, ATP luminescence, 18 h | Potency, µM (highest dose often 46.1 µM), inactives show at the highest dose activity change, negative = cytotoxicity, most hits filed as cytotoxic | actives 0.76% (n = 410,000) | AID 588856
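HepG2 CAGA-GFP cells (1000/well, DMEM with 1% FBS) received compound, then TGF-beta at 500 pg/mL final, and were incubated 18 hours at 37 degrees C. Viability was read by CellTiter-Glo luminescence. Media-only wells were set as complete cell-killing and DMSO as no toxicity.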
TGFb SMAD3 inh: inhibitors of TGF-b signaling. HepG2 CAGA-GFP TGF-b/SMAD3 reporter, GFP fluorescence, 18 h; TGF-beta stimulated, 500 pg/mL final. Potency, µM (titrated, usually from 46.1 µM), for the others: at the highest dose activity, negative = inhibition, actives largely listed as inhibitors. actives 1.2% (n = 410,000); further: on the % scale 0 is the no-effect control and ±100 the full control effect; nearly all actives have a fitted effect of over 65% in size
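HEPG2 CAGA-GFP cells (1000/well, DMEM with 1% FBS) were pre-incubated 2 h at 37 degrees C, given compound by pin tool, then stimulated with TGF-beta at 500 pg/mL final for 18 h before per-cell GFP fluorescence imaging.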
Numbers without * were called inactive; i = inactive; ? = inconclusive; . = no result given; ! = not active in a repeat; [ ] = remark or other dose. The call rests on the fitted dose curve; in most records, active means well fitted curve in the direction sought with a large enough effect; inconclusive means small, poorly fitted or top-dose-only effect, or another doubt; inactive means no such curve, though single readings can be large; an effect the other way counts as inactive or inconclusive. Potency means the concentration at half of the fitted maximal effect.

SMILES	ATXN2 expr inh	S2 tox	Apoferritin bind	HepG2 viability	TGFb SMAD3 inh
C=C(C)C(O)Cc1c(OC)ccc(C(=O)/C=C/c2ccc(O)cc2)c1O (stereo not drawn)	-33%	?	.	-31%	-19%
c1ccc(N2CCN(Cc3ccnc4ccccc34)CC2)cc1	-4%	?	-8%	-2%	0%
Cc1ccccc1OCC(O)CN1CCN(CCN2C(=O)c3cccc4cccc(c34)C2=O)CC1 (stereo not drawn)	-26%	?	-15%	-38%	2%
COc1ccc(NS(=O)(=O)c2ccc3c(c2)[C@H]2C=CC[C@H]2[C@@H](c2ccc(C(=O)O)cc2)N3)cc1	1%	i	-12%	5%	11%
COCCCNCCOCCOc1ccc(Cl)cc1C(C)(C)C	?	?	5%	11µM*	20µM*
COc1ccc(-c2cc(-c3ccccc3)c(C#N)c(S(C)=O)n2)cc1 (stereo not drawn)	28µM*	?	7%	-27%	-19%
Cc1cc(C)c(Cc2c(C)nc3c(C(=O)NCc4ccco4)cnn3c2C)c(C)c1	14µM*	20µM*	-19%	-93%	-14%
Cc1cc2c(nc1C)CCCCN2C[C@H](C)O/N=C\[C@@H](C)[C@H](OCc1ccccc1)C(C)C	.	.	-5%[15.3 µM]	.	.
COc1ccc(C(C(=O)NC2CCCCC2)N(C(=O)CCl)c2ccc(Cl)cc2)cc1 (stereo not drawn)	3.5µM*	3.2µM*	7%	-63%	-28%
COc1cc([N+](=O)[O-])cc(/C=N/NC(=O)C(C)Nc2cccc3ccccc23)c1O (stereo not drawn)	20µM*	?	-14%	-45%	?
CCN1C(=O)S/C(=C/c2ccc(Sc3nc4ccccc4[nH]3)o2)C1=O	?	?	-17%	-45%	13µM*
O=C(CN1CCCC1)N/N=C/c1c(O)ccc2ccccc12	2.8µM*	?	20%	-35%	-17%
COC(=O)C1=C(C)N(Cc2ccccc2)C(=NCCc2cccnc2)N[C@H]1c1ccccc1	?	?	-18%	-20%	-2%
COc1ccccc1-c1c(C)nn2c(N3CCCCCC3)cc(C)nc12	?	?	-4%	-41%	11µM*
CCOc1ccc(-n2cc(C(=O)N3CCC(C)CC3)c3cc(OC)c(OC)cc3c2=O)cc1	1%	i	-19%	-36%	13µM*
CCC(CC)C(=O)N(C)c1c(C)nc2c(OCc3cc(Cl)cc(Cl)c3)cccn12	-25%	i	.	-93%	13µM*
CC(C)(C)OC(=O)NCCCCCc1cn([C@@H](CO)C(=O)NCCCCCCCCCCC(=O)N2CCN(C(=O)OC(C)(C)C)CC2)nn1	16µM*	11µM*	.	-46%	?
CC(=O)NC(c1ccc(C)cc1)c1cc(Cl)c2cccnc2c1O (stereo not drawn)	11µM*	i	-18%	-23%	?
COC(=O)CSc1nnc(-c2sc3ccccc3c2Cl)o1	22µM*	i	-13%	-14%	1%
Cc1cccc(C)c1C(O)c1ncc(-c2ccc(Cl)cc2)[nH]1 (stereo not drawn)	-17%	i	.	-22%	-15%
Cc1ccc2nc(Cl)c3cc(C(=O)NCCCN(C)Cc4ccccc4)sc3c2c1	.	.	?	13µM*	?
O=C(Nc1ccc([N+](=O)[O-])cc1Cl)c1cc(Br)ccc1O	.	.	.	-8%	?
COc1ccc(/C=C/C(=O)c2ccc([N+](=O)[O-])o2)cc1	?	?	.	-58%	?
Cc1ccc2nc(Nc3nc(C)cc(-c4ccccc4)n3)[nH]c(=O)c2c1	-20%	?	1%	2%	0%
O=C(c1cccs1)c1no[n+]([O-])c1C(=O)c1cccs1	?	28µM*	-16%	-41%	25µM*
CO[C@H]1/C=C\O[C@@]2(C)Oc3c(C)c(O)c4c(O)c(c5c(nc6cc(C)ccn65)c4c3C2=O)NC(=O)C(C)=CC=C[C@H](C)[C@H](O)[C@@H](C)[C@@H](O)[C@@H](C)[C@H](OC(C)=O)[C@H]1C	-10%	.	.	.	.
C[C@H](O)[C@@H]1C(=O)N2CCc3c([nH]c4ccccc34)[C@@H]2C[C@@H]1N(C)C(=O)c1ccco1	20%	.	.	2%	-15%
Fc1ccc(-c2nc3ccc(Br)cn3c2Cc2cccc(F)c2)cc1	44%	i	.	-33%	13µM*
Cc1cc(C)n(CCC(=O)N/N=C/c2c(O)ccc3ccccc23)n1	.	10µM*	-13%	-34%	?
